PKA-R2B act – activators of human PKA-R2B complex; P22694+P31323; PKA-R2B holoenzyme dissociation, Cy5-IP20 fluorescence polarization; R2B truncated from residue 108, S112A mutant; 0% DMSO only, 100% 113 µM cGMP; activation, % at 11.4 µM; 0.079% of 340,000 active;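 active means activation above a cutoff set at the mean over all compounds plus 3 SD, cut at about 18% in these data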;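 further: higher means more holoenzyme dissociation and a rise in polarization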
Target sequence (P31323 whole entry, looked up, other chains not shown, the tested form may be a part): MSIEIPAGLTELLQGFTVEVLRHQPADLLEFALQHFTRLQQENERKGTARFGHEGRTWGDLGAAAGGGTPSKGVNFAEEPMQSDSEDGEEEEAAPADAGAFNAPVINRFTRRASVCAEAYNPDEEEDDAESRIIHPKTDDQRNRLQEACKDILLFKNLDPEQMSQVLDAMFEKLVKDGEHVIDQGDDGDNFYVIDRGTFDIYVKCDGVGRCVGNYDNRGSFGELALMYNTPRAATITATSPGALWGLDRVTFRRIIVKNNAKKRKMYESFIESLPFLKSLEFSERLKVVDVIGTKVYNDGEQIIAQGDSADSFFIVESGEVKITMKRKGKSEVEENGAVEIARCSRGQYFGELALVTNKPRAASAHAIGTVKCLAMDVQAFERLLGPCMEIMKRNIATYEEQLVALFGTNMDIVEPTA
MsrA act – activators of bovine methionine sulfoxide reductase A; purified bovine MsrA, absorbance read-out; activation, % at 10.6 µM; 0.3% of 360,000 active; AID 602163; in the data active means activation above about 7.5%;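 further: 0% = vehicle and 100% = reference activator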
PKA-R1A act – activates the PKA-R1A holoenzyme complex. AID 504707. PKA-R1A dissociation, Cy5-IP20 fluorescence polarization; scaled: DMSO 0%, 113 µM cGMP 100%. 0.083% of 340,000 active. activation, % at 11.4 µM;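 active means percent activation above the mean of all tested compounds plus 3 SD, cut at about 19% in these data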;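 further: higher means more PKAc released from R1A so a rise in polarization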
MsrA inh – bovine MsrA inhibition; purified bovine MsrA, absorbance read-out; inhibition, % at 15.5 µM; 0.75% of 360,000 active; AID 651718;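 further: 0% = vehicle wells with enzyme and 100% = reference inhibitor wells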
MsrA conf – confirmation of bovine MsrA inhibitors; 41% of 2,300 active; shares compounds with MsrA inh; purified bovine MsrA, absorbance read-out; inhibition, % at 15.5 µM; AID 651822;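 further: coupled to thioredoxin reductase with NADPH and selenocystamine and DMSO as substrate; 0% = vehicle only and 100% = full effect of reference inhibitor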
* marks the source's active call; other numbers are inactive results; x = no result given. Rows were chosen to be rich in hits. Some 1.1% of all compounds tested hit in one or more screens of this group. Unless noted, no stated cut-off is given here; in the data, active means inhibition above about 4.5%; inactive means the rest.

SMILES | PKA-R2B act | MsrA act | PKA-R1A act | MsrA inh | MsrA conf
COc1ccccc1-c1ccc(OCCCN2CCC(C(O)(c3ccccc3)c3ccccc3)CC2)cc1 | x | x | x | 0 | x
CCCn1c(C)cc(/C=C(\C#N)C(=O)O)c1C | 1 | -8 | -10 | 6.8* | 4
Cc1c(C(=O)N/N=C/c2ccc(O)c(Br)c2)sc(N)c1C#N | -9 | -5 | -3 | 4 | x
O=C(Nc1ccc(C(=O)O)cc1)/C(=C\c1ccco1)NC(=O)c1ccccc1 | -7 | -5 | 5 | 3 | x
BrC(=C\c1ccccc1)/C=N/Nc1nc(N2CCOCC2)nc(N2CCOCC2)n1 | -13 | -13 | 2 | 5.3* | 4.8*
CCc1cc(=O)oc2c(C)c(OCC(=O)N3CCCc4ccccc43)ccc12 | -6 | -4 | 0 | 1 | x
COC(=O)C1=C(C)N(C)C(=NCc2cc(OC)c(OC)c(OC)c2)NC1c1cccc(F)c1 (stereo unspecified) | x | x | x | -1 | x
CCN(CC)C(=O)c1csc(Nc2cccc3ccccc23)n1 | -1 | -1 | 10 | 1 | x
C=CCC1S/C(=N/N=C/c2cccs2)NC1=O (stereo unspecified) | 0 | -4 | -5 | 6.7* | 5.7*
Cc1ccc(-c2nnc(Nc3ccc(C(=O)N(C)C)cc3)c3ccccc23)cc1S(=O)(=O)NCC1CCCO1 (stereo unspecified) | -6 | -3 | 3 | 4.7* | 3
COc1ccc(/C=C2\SC(=O)N(CCNC(=O)C3=COCCO3)C2=O)cc1 | 4 | -3 | -7 | 8.5* | 3
O=C(Nc1ccc([N+](=O)[O-])cn1)c1cccnc1 | -1 | -5 | 5 | 0 | x
CCCC(=O)Nc1ccc(NC(=O)C2CC2)cn1 | -5 | -1 | -2 | 1 | x
COc1ccc(/C=C/C(=O)Nc2ccc(OC)nc2)cc1 | -4 | -5 | -15 | 5 | x
O=C(CCC(=O)N(CC(=O)NC1CCCCC1)Cc1cccs1)Nc1ccccn1 | 2 | -4 | -5 | 0 | x
O=C(N/N=C/c1cn(-c2cccs2)nc1-c1ccccc1)c1ccccc1O | 1 | -6 | -5 | 5.5* | 2
CN1c2ccccc2C(O)=C(C(=S)Nc2ccc(Cl)cc2)S1(=O)=O | 4 | -11 | 8 | 5.4* | 6.0*
NC(=S)N/N=C/C=C/c1ccccc1 | -3 | -8 | -4 | 5.2* | 5
COc1ccc(/C=N/NC(=O)c2cccc(NC(=O)c3ccccc3Cl)c2)c(OC)c1 | -3 | -15 | -5 | 5.3* | 2
N#C[C@H](N)[C@H]1O[C@@H](n2ccc(=O)[nH]c2=O)[C@H](O)[C@@H]1O | x | x | x | 1 | x
COC(=O)C1=C(C(=O)OC)SC2(S1)C(C(=O)OC)=C(C(=O)OC)SC1=C2c2cc(C)ccc2NC1(C)C | -8 | -11 | -15 | 6.1* | 3
O=S1(=O)N=C(N/N=C/C=C/c2ccccc2)c2ccccc21 | -5 | -8 | -2 | 6.8* | 6.2*
CC(=O)c1ccc(N/N=C2/CCCNC2=O)cc1 | x | -8 | x | 7.4* | 6.2*
O=c1c(-c2ccccc2)coc2c(CN3CCCC3)c(O)ccc12 | -9 | -5 | -5 | 5.5* | 2
Cc1ccc(F)c([C@H]2[C@@H]3C=CCC[C@@]3(C)C(=O)N2Cc2ccccc2)c1 | 4 | -10 | -10 | -1 | x
SMILES | PKA-R2B act | MsrA act | PKA-R1A act | MsrA inh | MsrA conf
Cc1ccc(NS(=O)(=O)c2cc(-c3n[nH]c(=O)c4ccccc34)ccc2C)cc1 | -10 | -1 | 2 | 5.2* | 5.0*
COC(=O)C1=C(C)N(Cc2cccc(C(F)(F)F)c2)C(=NCc2ccc(OC)cc2)NC1c1ccc(Cl)cc1 (stereo unspecified) | x | x | x | -1 | x
CN(C)c1ccc(/C=N/NC(=O)c2ccc3nc[nH]c3c2)cc1 | -1 | -3 | -6 | 4.9* | 4.9*
N#CC1=C(N)Oc2c(O)cc3ccccc3c2C1c1ccsc1 (stereo unspecified) | -14 | -4 | -17 | 8.5* | 10*
Cc1nn2c(=O)cc(CSc3ccccc3NC(=O)c3ccccc3F)nc2s1 | -5 | -5 | 9 | 4.7* | 3
CN1c2ccsc2/C(=N/Nc2ccccc2)CS1(=O)=O | -1 | -7 | 4 | 5.3* | 3
Cc1cc(C)cc(N(CCC#N)C(=O)COC(=O)c2nc3nc(C)cc(C)n3n2)c1 | -6 | 1 | -7 | -1 | x
COc1ccccc1C(=O)Nc1cccc(S(=O)(=O)N2CCCC2)c1 | -5 | -2 | 1 | 0 | x
O=C(CSC1CCc2ccccc21)NNC(=O)Nc1ccc(Cl)cc1 (stereo unspecified) | x | x | x | 0 | x

Screening results deposited in PubChem by The Scripps Research Institute Molecular Screening Center.
